# Data reported in PubChem BioAssay (NCATS).
# “And” between values parts separate entries of the source, which are not always exact repeats. Equal entries are not always repeated. A number with no mark means an inactive call. Results filed as inconclusive are left out. Entries that show only a call come without a potency. The source made the active and inactive calls. Unless noted, calls follow the shape of the dose curve; as a rule, active = well fitted curve in the direction sought with a large enough effect; inconclusive = small, poorly fitted or top-dose-only effect, or another doubt; inactive = no such curve, though single readings can be large; an effect the other way counts as inactive or inconclusive.
# Assays:
# UISO = assay: qHTS assay to identify novel small-molecules to repurpose for Merkel cell carcinoma treatment (AID 1296009); conditions: MCC and control cell lines, CellTiter-Glo viability, 72 h; series mostly up to 46 µM; also: nearly all actives have a fitted effect of over 60% in size; also: potency is read from the fitted curve at half-maximal effect
# Summary of the method: (§1)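 Viability readout: ATP luminescence (CellTiter-Glo) after 72 hr drug exposure at 37 degree celsius. Dose-response format was 8 points for NPC and 11 points for MIPE; data normalized to in-plate controls.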
# WaGa = assay: as above; conditions: MCC and control cell lines, CellTiter-Glo viability, 72 h; series mostly up to 46 µM
# Summary of the method: as §1
# C33A = assay: Primary qHTS to identify gynecologic anti-cancer compounds using libraries of approved drugs and bioactive compounds (AID 1345084); conditions: Gynecologic cancer cell panel viability, ATPlite luminescence, 48 h; series mostly up to 57.5 µM; also: nearly all actives have a fitted effect of over 55% in size; also: potency is read from the fitted curve at half-maximal effect
# Summary of the method: (§2)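 Measured: luminescence after ATPlite addition (15 min, RT). Exposure: 48 h, 37 C, 5% CO2.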
# CAOV3 = assay: as above; conditions: Gynecologic cancer cell panel viability, ATPlite luminescence, 48 h; series mostly up to 57.5 µM
# Summary of the method: as §2
# CASKI = assay: as above; conditions: Gynecologic cancer cell panel viability, ATPlite luminescence, 48 h; series mostly up to 57.5 µM
# Summary of the method: as §2
# Es-2 = assay: as above; conditions: Gynecologic cancer cell panel viability, ATPlite luminescence, 48 h; series mostly up to 57.5 µM
# Summary of the method: as §2
# HeLa = assay: as above; conditions: Gynecologic cancer cell panel viability, ATPlite luminescence, 48 h; series mostly up to 57.5 µM
# Summary of the method: as §2
# Hek293T = assay: as above; conditions: Gynecologic cancer cell panel viability, ATPlite luminescence, 48 h, control line for the selectivity index; series mostly up to 57.5 µM
# Summary of the method: as §2
# JEG-3 = assay: as above; conditions: Gynecologic cancer cell panel viability, ATPlite luminescence, 48 h; series mostly up to 57.5 µM
# Summary of the method: as §2
# OV90 = assay: as above; conditions: Gynecologic cancer cell panel viability, ATPlite luminescence, 48 h; series mostly up to 57.5 µM
# Summary of the method: as §2
# PA-1 = assay: as above; conditions: Gynecologic cancer cell panel viability, ATPlite luminescence, 48 h; series mostly up to 57.5 µM
# Summary of the method: as §2
# SKOV3 = assay: as above; conditions: Gynecologic cancer cell panel viability, ATPlite luminescence, 48 h; series mostly up to 57.5 µM
# Summary of the method: as §2
# Tov-21-G = assay: as above; conditions: Gynecologic cancer cell panel viability, ATPlite luminescence, 48 h; series mostly up to 57.5 µM
# Summary of the method: as §2
# Tov112D = assay: as above; conditions: Gynecologic cancer cell panel viability, ATPlite luminescence, 48 h; series mostly up to 57.5 µM
# Summary of the method: as §2
# [1] = Drug repurposing screens with cells derived from glioblastoma tumor samples (AID 1345199); conditions: GBM patient neurospheres viability, ATP luminescence, 48 h; also: nearly all actives have a fitted effect of over 40% in size; also: potency is read from the fitted curve at half-maximal effect
# Summary of the method: (§3)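 Primary testing used CD133+ neurospheres from four GBM patients, seven concentrations, 48 h exposure and ATP-based viability; confirmation added three slower-growing patient lines.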
# astro = assay: as above; conditions: viability, ATP luminescence, 48 h; series mostly up to 45.9 µM
# Summary of the method: as §3
# [2] = biological target: Nuclear receptor subfamily 1 group I member 2 (Rattus norvegicus) (UniProt Q9R1A7); assay: qHTS assay for small molecule activators of the rat pregnane X receptor (rPXR) signaling pathway (AID 651751; call rule not given here); conditions: rPXR reporter cells, luciferase (One-Glo), 24 h
# [3] = qHTS assay to identify inhibitors of the type 1 interferon - major histocompatibility complex class I in skeletal muscle: Counter screen cell viability and HiBit confirmation (AID 1347412); conditions: iHSKM muscle cells + IFN-b, HiBiT or CellTiter-Glo, 24 h; HiBiT; also: potency is read from the fitted curve at half-maximal effect; nearly all actives have a fitted effect of over 60% in size
# Summary of the method: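 Myoblasts (C25cl48, HLA-B HiBiT) seeded in medium without dexamethasone, IFN-b 4 ng/ml added except unstimulated columns; 1 hr later compounds pinned (12-pt 1:3, top 46 uM final). Incubated 24 hrs, lysed 10 min, luminescence measured.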
# [4] = at 45.9 µM (top of the series), tumour line B
# [5] = at 45.9 µM (top of the series), tumour line D
# [6] = at 46 µM (top of the series), tumour line A
# [7] = at 21.2 µM (top of the series), tumour line B
# [8] = at 21.2 µM (top of the series), tumour line D
# Sequence of Nuclear receptor subfamily 1 group I member 2 (Rattus norvegicus) (Q9R1A7 whole entry, looked up): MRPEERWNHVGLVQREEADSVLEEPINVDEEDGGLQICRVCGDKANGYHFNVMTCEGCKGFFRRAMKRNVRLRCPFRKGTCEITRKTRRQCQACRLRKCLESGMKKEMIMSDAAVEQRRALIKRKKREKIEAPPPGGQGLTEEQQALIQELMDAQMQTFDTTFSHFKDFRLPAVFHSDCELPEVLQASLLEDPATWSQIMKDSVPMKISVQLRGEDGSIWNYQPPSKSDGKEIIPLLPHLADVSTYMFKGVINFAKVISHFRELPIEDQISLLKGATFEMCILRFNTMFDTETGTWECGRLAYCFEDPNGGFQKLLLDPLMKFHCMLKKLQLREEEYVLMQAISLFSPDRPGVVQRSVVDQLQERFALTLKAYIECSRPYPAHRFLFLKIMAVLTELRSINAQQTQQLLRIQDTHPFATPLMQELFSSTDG
structure (smiles),measurement,setting,value
CC(C)C(Br)C(=O)NC(N)=O (stereo not given),Potency,UISO,inactive
same,Potency,WaGa,inactive
same,Potency,C33A,inactive
same,Potency,CAOV3,inactive
same,Potency,CASKI,inactive
same,Potency,Es-2,inactive
same,Potency,HeLa,inactive
same,Potency,Hek293T,inactive
same,Potency,JEG-3,inactive
same,Potency,OV90,inactive
same,Potency,PA-1,inactive
same,Potency,SKOV3,inactive
same,Potency,Tov-21-G,inactive
same,Potency,Tov112D,inactive
same,"activity, negative = cell killing",[1]; [4],-3.2%
same,"activity, negative = cell killing",[1]; [5],-12.7%
same,"activity, negative = cell killing",[1]; [6],-8.61%
NCc1cccnc1,Potency,UISO,inactive
same,Potency,WaGa,inactive
same,Potency,C33A,inactive
same,Potency,CAOV3,inactive
same,Potency,CASKI,inactive
same,Potency,Es-2,inactive
same,Potency,HeLa,inactive
same,Potency,Hek293T,inactive
same,Potency,JEG-3,inactive
same,Potency,OV90,inactive
same,Potency,PA-1,inactive
same,Potency,SKOV3,inactive
same,Potency,Tov-21-G,inactive
same,Potency,Tov112D,inactive
same,"activity, negative = cell killing",[1]; [4],-7.53%
same,"activity, negative = cell killing",[1]; [5],-1.09%
same,"activity, negative = cell killing",[1]; [6],-28.1%
CN1C[C@@H](NS(=O)(=O)N(C)C)C[C@@H]2c3cccc4c3c(cn4C)C[C@H]21,Potency,UISO,inactive
same,Potency,WaGa,inactive
same,Potency,C33A,inactive
same,Potency,CAOV3,inactive
same,Potency,CASKI,inactive
same,Potency,Es-2,inactive
same,Potency,HeLa,inactive
same,Potency,Hek293T,inactive
same,Potency,JEG-3,inactive
same,Potency,OV90,inactive
same,Potency,PA-1,inactive
same,Potency,SKOV3,inactive
same,Potency,Tov-21-G,inactive
same,Potency,Tov112D,inactive
same,"activity, negative = cell killing",[1]; [4],-15.4%
same,"activity, negative = cell killing",[1]; [5],-25.6%
same,Potency,[1]; tumour line A,10 µM (active)
same,Potency,astro,inactive
O=C(NC(=O)c1c(F)cccc1F)Nc1cc(Cl)c(OC(F)(F)C(F)C(F)(F)F)cc1Cl (stereo not given),Potency,UISO,inactive
same,Potency,WaGa,inactive
same,Potency,C33A,inactive
same,Potency,CAOV3,inactive
same,Potency,CASKI,inactive
same,Potency,Es-2,inactive
same,Potency,HeLa,inactive
same,Potency,JEG-3,inactive
same,Potency,OV90,inactive
same,Potency,PA-1,inactive
same,Potency,Tov-21-G,inactive
same,Potency,Tov112D,inactive
same,"activity, negative = cell killing",[1]; [4],-8.74%
same,"activity, negative = cell killing",[1]; [5],-27.5%
same,Potency,[1]; tumour line A,7.94 µM (active)
same,max response,[2],0.749%
CN1CCC(N(Cc2ccccc2)c2ccccc2)CC1,Potency,UISO,inactive
same,Potency,C33A,inactive
same,Potency,CAOV3,inactive
same,Potency,CASKI,inactive
same,Potency,Es-2,inactive
same,Potency,HeLa,inactive
same,Potency,Hek293T,inactive
same,Potency,JEG-3,inactive
same,Potency,PA-1,inactive
same,Potency,SKOV3,inactive
same,Potency,Tov-21-G,inactive
same,Potency,Tov112D,inactive
CCN(Cc1ccc(Cl)nc1)/C(=C/[N+](=O)[O-])NC,Potency,UISO,inactive
same,Potency,WaGa,inactive
same,Potency,C33A,inactive
same,Potency,CASKI,inactive
same,Potency,Es-2,inactive
same,Potency,HeLa,inactive
same,Potency,Hek293T,inactive
same,Potency,JEG-3,inactive
same,Potency,OV90,inactive
same,Potency,PA-1,inactive
same,Potency,Tov-21-G,inactive
same,Potency,Tov112D,inactive
same,"activity, negative = cell killing",[1]; [4],-9.68%
same,"activity, negative = cell killing",[1]; [5],-5.99%
same,Potency,astro,inactive
NC(=O)CN1CCCC1=O,Potency,UISO,inactive
same,Potency,WaGa,inactive
same,Potency,C33A,inactive
same,Potency,CASKI,inactive
same,Potency,Es-2,inactive
same,Potency,HeLa,inactive
same,Potency,Hek293T,inactive
same,Potency,JEG-3,inactive
same,Potency,OV90,inactive
same,Potency,PA-1,inactive
same,Potency,SKOV3,inactive
same,Potency,Tov-21-G,inactive
same,Potency,Tov112D,inactive
same,"activity, negative = cell killing",[1]; [7],-8.16%
same,"activity, negative = cell killing",[1]; [8],-13%
same,"activity, negative = cell killing","[1]; at 21.3 µM (top of the series), tumour line A",-16.4%
same,Potency,astro,inactive
C[C@@H]1C[C@@H]([C@H](O)CC2CC(=O)NC(=O)C2)C(=O)[C@@H](C)C1,Potency,UISO,1.06 µM (active) and 1.18 µM (active)
same,Potency,WaGa,5.9 µM (active)
same,Potency,CAOV3,25.1 µM (active)
same,Potency,Es-2,0.794 µM (active)
same,Potency,Hek293T,0.501 µM (active)
same,Potency,JEG-3,inactive
same,Potency,OV90,0.631 µM (active)
same,Potency,PA-1,0.708 µM (active)
same,Potency,SKOV3,2.82 µM (active)
same,Potency,Tov-21-G,0.501 µM (active)
same,Potency,Tov112D,0.562 µM (active)
same,Potency,[3],701 nM (active) and 222 nM (active)
CCOC(C(=O)OCCN(C)C)(c1ccccc1)c1ccccc1,Potency,UISO,inactive
same,Potency,WaGa,inactive
same,Potency,C33A,inactive
same,Potency,CASKI,inactive
same,Potency,Es-2,inactive
same,Potency,HeLa,inactive
same,Potency,Hek293T,inactive
same,Potency,JEG-3,inactive
same,Potency,PA-1,inactive
same,Potency,SKOV3,inactive
same,Potency,Tov-21-G,inactive
same,Potency,Tov112D,inactive
CN(C)C(=S)SSC(=S)N(C)C,Potency,UISO,211 nM (active)
same,Potency,WaGa,0.668 µM (active)
same,Potency,C33A,1.26 µM (active)
same,Potency,CASKI,inactive
same,Potency,HeLa,inactive
same,Potency,SKOV3,1.58 µM (active)
same,Potency,Tov112D,12.6 µM (active)
same,Potency,[1]; tumour line A,35.5 µM (active)
same,Potency,[1]; tumour line B,35.5 µM (active)
CC[C@H]1C[C@H]2[C@@H]3CCC4=CC(=O)CC[C@@H]4[C@H]3CC[C@]2(C)[C@H]1O,Potency,UISO,inactive
same,Potency,WaGa,inactive
same,Potency,CASKI,inactive
same,Potency,Es-2,inactive
same,Potency,JEG-3,inactive
same,Potency,OV90,inactive
same,Potency,Tov-21-G,inactive
same,Potency,Tov112D,inactive
same,Potency,[1]; tumour line A,10 µM (active)
O=C(CCCN1CCC(n2c(=O)[nH]c3ccccc32)CC1)c1ccc(F)cc1,Potency,UISO,inactive
same,Potency,WaGa,inactive
same,Potency,C33A,inactive
same,Potency,Es-2,inactive
same,Potency,HeLa,inactive
same,Potency,Hek293T,inactive
same,Potency,JEG-3,inactive
same,Potency,OV90,inactive
same,Potency,PA-1,inactive
same,Potency,SKOV3,inactive
same,Potency,Tov-21-G,inactive
same,Potency,Tov112D,inactive
same,"activity, negative = cell killing",[1]; [7],-8.66%
same,Potency,[1]; tumour line A,5.62 µM (active)
same,Potency,astro,inactive
CCOC(=O)c1cncn1C(C)c1ccccc1 (stereo not given),Potency,UISO,inactive
same,Potency,WaGa,inactive
same,Potency,C33A,inactive
same,Potency,CASKI,inactive
same,Potency,Es-2,inactive
same,Potency,HeLa,inactive
same,Potency,Hek293T,inactive
same,Potency,JEG-3,inactive
same,Potency,OV90,inactive
same,Potency,PA-1,inactive
same,Potency,SKOV3,inactive
same,Potency,Tov-21-G,inactive
same,Potency,Tov112D,inactive
same,"activity, negative = cell killing",[1]; [7],0.856%
same,"activity, negative = cell killing",[1]; [8],-20.7%
same,Potency,astro,inactive
CCCC[N+]1(C)[C@@H]2CC(OC(=O)[C@H](CO)c3ccccc3)C[C@H]1[C@@H]1O[C@@H]12 (stereo not given in full),Potency,UISO,inactive
same,Potency,WaGa,inactive
same,Potency,C33A,inactive
same,Potency,CASKI,inactive
same,Potency,Es-2,inactive
same,Potency,HeLa,inactive
same,Potency,Hek293T,inactive
same,Potency,JEG-3,inactive
same,Potency,OV90,inactive
same,Potency,PA-1,inactive
same,Potency,SKOV3,inactive
same,Potency,Tov-21-G,inactive
same,Potency,Tov112D,inactive
same,"activity, negative = cell killing",[1]; [4],-7.47%
same,Potency,astro,inactive
